This is a sample that favours compounds with a hit; in the whole collection about 1.1% have one here.
CIT2 TOR yeast = alters CIT2-GFP fluorescence in TOR pathway yeast screen; S. cerevisiae CIT2-GFP strain, flow cytometry, 3 h; 100 means same as DMSO wells; GFP response vs DMSO, % at 10 µM; actives 0.065% (n = 320,000);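 active = GFP response relative to DMSO above a set limit, near the screen mean plus 3 SD, cut at about 150% in these data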;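 note: ratio of well median GFP fluorescence to mean of DMSO wells on the plate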
RPL19A TOR yeast = modulators of TOR pathway RPL19A-GFP in S. cerevisiae. S. cerevisiae RPL19A-GFP strain, flow cytometry, 3 h; active compounds read low. percent response vs DMSO, % at 10 µM. actives 0.3% (n = 330,000). AID 2025;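 active = percent response vs DMSO below 50%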;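 note: median channel GFP fluorescence of the barcoded RPL19A-GFP strain; ratio of sample median GFP to plate DMSO average so 100% = DMSO; lower means less RPL19A-GFP as with rapamycin TOR inhibition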
VLA-4 inh = inhibition in a human VLA-4 binding assay | VLA-4 expressing cells, ligand binding flow cytometry | P13612 | inhibition, % (about 7 µM as worked out from the volumes in the protocol) | actives 0.2% (n = 330,000); in the data active = inhibition above about 50%
Target sequence (P13612 whole entry, looked up): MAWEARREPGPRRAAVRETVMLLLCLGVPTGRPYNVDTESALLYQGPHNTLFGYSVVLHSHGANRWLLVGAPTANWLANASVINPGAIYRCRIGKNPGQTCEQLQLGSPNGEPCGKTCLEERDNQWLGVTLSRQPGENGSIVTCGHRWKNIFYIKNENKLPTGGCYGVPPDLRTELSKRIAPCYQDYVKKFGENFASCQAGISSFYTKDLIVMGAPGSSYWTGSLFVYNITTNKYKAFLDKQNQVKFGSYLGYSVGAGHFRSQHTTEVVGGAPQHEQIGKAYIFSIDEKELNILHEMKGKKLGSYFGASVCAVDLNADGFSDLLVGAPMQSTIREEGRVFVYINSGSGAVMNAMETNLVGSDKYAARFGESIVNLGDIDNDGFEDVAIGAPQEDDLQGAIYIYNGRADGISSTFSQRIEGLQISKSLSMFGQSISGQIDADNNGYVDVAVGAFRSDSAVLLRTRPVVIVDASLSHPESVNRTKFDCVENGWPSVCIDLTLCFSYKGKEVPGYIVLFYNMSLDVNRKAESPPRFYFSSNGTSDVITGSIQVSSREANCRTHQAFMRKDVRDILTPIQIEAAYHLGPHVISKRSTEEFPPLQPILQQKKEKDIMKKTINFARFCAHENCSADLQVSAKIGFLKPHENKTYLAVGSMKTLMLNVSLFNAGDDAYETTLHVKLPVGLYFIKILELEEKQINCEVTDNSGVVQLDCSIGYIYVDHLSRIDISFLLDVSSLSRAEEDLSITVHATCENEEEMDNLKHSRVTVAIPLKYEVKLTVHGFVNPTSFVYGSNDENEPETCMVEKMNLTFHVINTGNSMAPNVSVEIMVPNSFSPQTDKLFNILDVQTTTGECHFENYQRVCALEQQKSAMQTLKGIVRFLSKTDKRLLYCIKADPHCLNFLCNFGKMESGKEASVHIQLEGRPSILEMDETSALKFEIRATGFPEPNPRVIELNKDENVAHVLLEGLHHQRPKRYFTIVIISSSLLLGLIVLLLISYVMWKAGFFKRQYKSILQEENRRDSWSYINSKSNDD
MEP2-GFP yeast = yeast TOR pathway MEP2-GFP modulation; S. cerevisiae MEP2-GFP strain, flow cytometry GFP, 3 h; 100% = DMSO control level; GFP response vs DMSO, % at 10 µM; actives 0.51% (n = 330,000); AID 2016;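 active = GFP response versus DMSO above a set limit, roughly screen mean plus 3 SD, cut at about 180% in these data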;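 note: median GFP fluorescence of the barcode-gated MEP2-GFP cells per well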
AGP1 TOR yeast = modulators of TOR pathway AGP1-GFP in S. cerevisiae; GFP response vs DMSO, % at 10 µM; S. cerevisiae AGP1-GFP multiplex flow cytometry, 3 h; GFP as percent of DMSO wells; actives 0.02% (n = 320,000);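 active = GFP response relative to DMSO above a set limit, near screen average plus 3 SD, cut at about 150% in these data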;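 note: median GFP channel fluorescence of the gated AGP1 strain per well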
LAP4-GFP MLPCN = alters LAP4-GFP fluorescence in TOR pathway yeast screen | S. cerevisiae LAP4-GFP multiplex, flow cytometry GFP, 3 h; median GFP as percent of DMSO wells | GFP response vs DMSO, % at 10 µM | actives 0.34% (n = 320,000) | AID 2023;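 active = GFP response vs DMSO above a set limit, about the screen mean plus 3 SD, cut at about 150% in these data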
VLA-4 allo CP = human VLA-4 allosteric modulation in cherry picked compounds; shares compounds with VLA-4 inh; U937 cells, HUTS-21 LIBS mAb binding, flow cytometry; LDV ligand present at threefold Kd; inhibition, % at 6.7 µM; actives 2% (n = 1,300); AID 2813; in the data active = inhibition above about 40%;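 note: 0% = ligand without compound and 100% = no ligand background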
The depositor's hits bear a star; ? = inconclusive; · = no result shown.

SMILES	CIT2 TOR yeast	RPL19A TOR yeast	VLA-4 inh	MEP2-GFP yeast	AGP1 TOR yeast	LAP4-GFP MLPCN	VLA-4 allo CP
O=C(c1cc(-c2ccccn2)nc2c(Cl)cccc12)N1CCN(C(=O)C2CCCO2)CC1 (stereo not drawn)	?	?	1	?	?	?	0
CCOC(=O)C1(CCOc2ccccc2)CCN(Cc2cccc(OC)c2OC)CC1	100	110	10	106	104	90	·
COC(=O)c1c(C)[nH]c(C(=O)C(C)OC(=O)C2CC2)c1C (stereo not drawn)	98	100	0	99	103	103	-4
c1ccc(-c2nnc(CN3CCCCC3)o2)cc1	103	103	45	105	102	100	-12
CSc1ccc(C(=O)c2[nH]c(=O)[nH]c2C)cc1	83	101	55*	105	88	110	0
CCCn1c(=NC(=O)c2ccco2)c(C(=O)OCC)cc2c(=O)n3ccccc3nc21	95	91	7	95	81	91	·
O=C(COc1ccccc1F)NCC(c1ccc(F)cc1)N1CCOCC1 (stereo not drawn)	96	100	1	96	99	97	·
Cc1[nH]c2ccccc2c1/C=N/NC(=O)c1ccc(N)cc1	103	103	3	104	97	91	·
COC(=O)c1c(C)[nH]c(C(=O)C(C)OC(=O)c2ccco2)c1C (stereo not drawn)	89	95	-25	97	91	92	9
Cc1ccc2oc(=O)n(Cc3ccccc3)c2c1	98	105	19	114	101	98	·
Cn1cc(C(=O)N/N=C/C=C/c2ccccc2)ccc1=O	97	100	45	104	104	101	7
Cc1ccc(N(CC(=O)Nc2ccc(Br)c(C)c2)S(=O)(=O)c2c(C)[nH]c(=O)[nH]c2=O)cc1	94	99	-5	99	100	99	-4
CC1=NOC(=O)/C1=C/c1ccc(-c2ccc(Cl)cc2)o1	88	91	41	99	77	149	·
Cc1ccc(C(=O)OCC(=O)Nc2ccc(S(N)(=O)=O)cc2)c(O)c1	107	109	5	107	112	102	6
COc1ccc(N(CC(=O)Nc2cc(C)ccc2C)S(=O)(=O)c2c(C)[nH]c(=O)[nH]c2=O)cc1	99	100	-4	101	100	101	-1
O=C(COC(=O)c1ccc2ncsc2c1)Nc1ccccc1Cl	82	97	12	99	79	81	·
CCC1=NN(C(=O)Cc2ccc([N+](=O)[O-])cc2)C(O)(C(C)(C)C)C1 (stereo not drawn)	108	107	58*	108	108	102	-6
COc1cccc(CNC(=O)CS(=O)(=O)Cc2nc(-c3ccc(C)cc3)oc2C)c1OC	96	102	2	96	100	100	·
CCn1c(/C=N/Nc2ccc(C(=O)O)cc2)nc2ccccc21	93	99	47	102	91	85	12
CN(Cc1ccc(Cl)cc1)C(=O)CNC(=O)C12CC3CC(CC(C3)C1)C2	106	106	15	124	96	106	·
COc1ccc(OC)c(NS(=O)(=O)c2ccc(SC)cc2)c1	95	89	-5	89	93	89	·
C=CCc1cc(OC)ccc1OCCN1CC(C)OC(C)C1 (stereo not drawn)	105	108	-4	100	100	88	·
COc1ccccc1/C=C\C=N\NC(=O)c1ccco1	100	100	8	94	99	105	·
CCCOc1ncnc2c1[nH]c1ccc(C)cc12	107	92	5	100	100	141	1

Compound activity: PubChem BioAssay, NMMLSC
